TRHR ag = agonists of human TRH receptor; P34981; TRHR cells, calcium flux fluo-8, FDSS agonist mode; activation, % at 2 µM; hit rate 0.18% among 360,000; also: 0% is about no effect
Target sequence (P34981 whole entry, looked up): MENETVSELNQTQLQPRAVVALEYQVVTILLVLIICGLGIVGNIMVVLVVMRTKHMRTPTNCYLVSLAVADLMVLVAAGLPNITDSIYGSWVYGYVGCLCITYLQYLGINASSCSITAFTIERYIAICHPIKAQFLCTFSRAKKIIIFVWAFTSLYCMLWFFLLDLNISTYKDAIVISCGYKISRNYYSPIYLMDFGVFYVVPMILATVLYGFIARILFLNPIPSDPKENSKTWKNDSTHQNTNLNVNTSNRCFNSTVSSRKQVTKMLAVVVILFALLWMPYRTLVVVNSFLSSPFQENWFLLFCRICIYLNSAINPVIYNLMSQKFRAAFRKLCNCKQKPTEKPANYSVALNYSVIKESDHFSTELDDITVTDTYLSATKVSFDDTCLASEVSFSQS
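TRHR-expressing cells, plated overnight in medium with 10% serum, were loaded with fluo-8 calcium dye at room temperature. After a 10 s baseline, library compound was pin-added and calcium release was recorded kinetically (ex 480/em 530) as agonist response.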
D1 PAM = enhances dopamine response at the human D1 receptor; P21728; HEK293 TREx D1 cells, calcium flux, dopamine EC20 potentiation; potentiation, % at 10 µM; hit rate 0.036% among 360,000; AID 504651; in the data active = potentiation above about 30%; also: 0% is about no effect
TRHR PAM = allosteric enhancers of human TRH receptor. TRHR cells, fluo-8 calcium fluorescence, EC20 TRH enhancement. enhancement, % at 2 µM. hit rate 0.66% among 360,000. AID 493056; in the data active = enhancement above about 30%; also: 0% is about no effect
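Enhancer read-out: after compound pinning and an initial kinetic agonist-mode read, an EC20 of TRH (10 nM final) was injected and fluo-8 calcium signal (Ex 480/Em 530) followed at 1 s/cycle for 100 cycles in TRHR-expressing cells.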
D1 antagonist = antagonists of human D1 dopamine receptor | P21728 | HEK293 TREx D1 cells, calcium flux, dopamine EC80; active compounds read low | activity change, negative = inhibition, % at 10 µM | hit rate 3.2% among 360,000; in the data active = activity change below about -30%; also: % is scaled to controls: 0 for no effect and ±100 for the full control effect
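HEK293 T-REx cells expressing inducible, force-coupled D1 receptor; no-wash Ca dye, 30–90 min RT. Cmpd → 180 s read at 1 Hz → EC80 DA → 180 s read.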
D1 agonist = human D1 receptor agonism; hit rate 1% among 360,000; activation, % at 2 µM; HEK293 T-REx D1 cells, calcium flux, agonist mode; also: 0% is about no effect
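Tetracycline-induced HEK293 TREx D1 cells, force-coupled to calcium signalling, were dye-loaded with a no-wash calcium kit. Compound was pin-added after a 10 s baseline. Fluorescence was read kinetically at 1 cycle/s for 180 s, with calcium rises flagged as agonism.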
The depositor's hits bear a star; ! = not confirmed by another sample. In the library only some 4.6% were active in any assay of this set; here they are far more common. Rule as the data show it, unless noted: active = activation above about 30%; inactive = the rest.

SMILES | TRHR ag | D1 PAM | TRHR PAM | D1 antagonist | D1 agonist
O=C(CCn1c(=O)[nH]c2ccsc2c1=O)N1CCN(c2cccc(Cl)c2)CC1 | -2 | -7 | 8 | -50* | 1
COc1cc(/C=C2\SC(=S)N(N3CCOCC3)C2=O)cc(OC)c1OC | 1 | 17 | -6 | -13 | 8
Cc1cccc(C(=O)N2CCc3cc(CNS(=O)(=O)c4cccs4)ccc32)c1 | -1 | -1 | 1 | -32* | 8
Cc1c(C(=O)NC(=S)Nc2ccc(NC(=O)c3cccs3)cc2)oc2ccccc12 | 0 | -1 | 3 | -28 | -1
CCOc1ccc(NC(=O)NCCCN2CCCC2)cc1 | 0 | 0 | 3 | -2 | -1
CCOC(=O)CN1CCC(c2cc(-c3ccc(Cl)cc3)n[nH]2)CC1 | 3 | -6 | -2 | -23 | 13
CCN1C(=O)/C(=C\N2CCCc3ccccc32)SC1=S | -1 | -7 | 2 | -17 | 2
Cc1ccc2ncccc2c1N | 0 | 2 | -1 | -63* | 2
CCOC(=O)Cc1csc(SCC(=O)NC2CCCCC2)n1 | 0 | -3 | 10 | -14 | 1
O=C(NC1CCN(Cc2cccc([N+](=O)[O-])c2)CC1)c1ccccc1 | 0 | -20 | -4 | -57* | 6
CC1(CCC#N)N=C(SCCC#N)N(c2ccccc2)C1=O (stereo unspecified) | 1 | 4 | 0 | -3 | 4
CC(=O)Nc1nnc(SCC(=O)N2CCCc3ccccc32)s1 | 0 | -4 | 2 | 8 | 0
O[C@@H](c1cc(C(F)(F)F)nc2c(C(F)(F)F)cccc12)[C@H]1CCCCN1 | 2 | 10 | 0 | 18 | 44*
CCc1ccc(OC)c(S(=O)(=O)NCCOc2ccccc2)c1 | -2 | -6 | 31* | 3 | 4
CCSc1ncc(/C=N/Nc2ccc(Cl)cc2)n1C | 1 | -1 | 8 | 18 | 3
COc1ccc(NC(=O)/C(C#N)=C/c2c(C)nn(-c3ccc(F)cc3)c2Cl)cc1Cl | 0 | -2 | 0 | -19 | 4
CC(=O)Nc1cc(C(=O)O)ccc1S(=O)(=O)c1ccc(C)cc1 | 0 | 7 | 4 | 4 | 0
O=C(OCn1ncc(Cl)c(Cl)c1=O)c1ccc(C(F)(F)F)cc1 | 0 | -4 | -13 | -48* | 1
O=C(NCCCCO)c1ccc2c3c(cccc13)CC2 | 0 | 1 | 7 | 0 | 0
CCCCn1c(=O)c(CCC(=O)OC(C)C(=O)Nc2cccc(Cl)c2Cl)nc2ccccc21 (stereo unspecified) | 1 | 15 | -2 | 5 | 6
Cc1n[nH]c(C)c1S(=O)(=O)N1CCCC(C(=O)N2CCN(c3ccc(Cl)cc3)CC2)C1 (stereo unspecified) | 0 | -7 | 6 | -48* | 19
Cc1ccc(-c2cccc(CN3CCN(C(C)C)C(CCO)C3)c2)o1 (stereo unspecified) | 1 | -3 | -5 | 4 | 2
COc1ccc2nc(N3C(=O)CNC3=S)sc2c1 | 0 | -10 | 6 | -40* | 0
COc1cc(SC)ccc1C(=O)Nc1cccc(S(=O)(=O)NC2=NCCCCC2)c1 | 0 | -6 | -13 | -38* | 11
C=CCSc1nc2c(c(=N)n1CC=C)C1CCCC1S2 (stereo unspecified) | -1 | 1 | 3 | 3 | 5
SMILES | TRHR ag | D1 PAM | TRHR PAM | D1 antagonist | D1 agonist
Cc1cccc(N(CC(=O)NC2CCCC2)C(=O)CCC(=O)Nc2nc(C)cs2)c1 | 1 | -2 | 3 | 25 | 7
Cn1c(COc2ccccc2O)[n+](C)c2ccccc21 | 0 | -2 | 3 | 8 | 0
COC(=O)C1CCN(C(=O)COC(=O)c2cc(-c3cccs3)nn2-c2ccccc2)CC1 | 0 | -8 | -2 | 6 | 2
CC1CCCCN1C(=O)Cn1c(=O)oc2cc(S(=O)(=O)N3CCCC3)ccc21 (stereo unspecified) | -2 | -1 | 34* | 9 | 7
CCc1cccc(C)c1NC(=S)N1CCCCC1c1cccnc1 (stereo unspecified) | 4 | 4 | 5 | 15 | 9
CCOC(=O)[C@H]1[C@H]2COc3ccc(C)cc3[C@@H]2N2C(=O)c3cc(F)ccc3NC(=O)[C@@]12C | 0 | -6 | 6 | -24 | -2
O=C(NCCN1CCOCC1)c1ccc(/C=C2\Sc3ccccc3N(Cc3ccccc3F)C2=O)cc1 | 0 | 0 | 2 | -12 | 8
COC(=O)c1ccc[n+](CC(=O)c2ccc(Br)cc2)c1 | 0 | 0 | -6 | -35* | 5
Cn1c(-c2c(N)n(C3CCCC3)c3nc4ccccc4nc23)nc2ccccc21 | 16 | -5 | 17 | -16 | 53*
CCN1C(=O)[C@H]2[C@@H](c3ccc(-c4cc(C(C)=O)cs4)cc3)N3CCC[C@@]3(C(=O)OC)[C@H]2C1=O | 0 | -9 | -5 | -31* | -1
Cn1c(=O)n(-c2cccc(Cl)c2)c(=O)c2c3c(sc21)COC(C)(C)C3 | 0 | -8 | 2 | 20 | 0
CC(=O)Nc1ccc(S(=O)(=O)NC2=NCN(CCO)CN2)cc1 | 2 | 2 | 2 | 4 | 0
Cc1noc(C)c1C(=O)OCC(=O)c1cc(C)n(Cc2ccccc2Cl)c1C | 0 | -12 | -5 | -38* | 6
O=C(CCS(=O)(=O)c1ccccc1)N1CCN(c2cccc(C(F)(F)F)c2)CC1 | -1 | -10 | -6 | -20 | 21
COc1cc(/C=C(\C#N)c2nc3ccccc3o2)ccc1O | 78* | 5 | 6 | -5 | 332*
CCN(CC)S(=O)(=O)c1cccc(-c2n[nH]c(=S)n2/N=C/c2ccc(OC(F)F)cc2)c1 | 0 | -9 | -2 | -83* | 1
COc1ccc(CNC(=O)c2c(C)cc(=O)oc2C)cc1 | 1 | 0 | 1 | -33* | 1
Cc1ccc(C(C(=O)NC2CCCCC2)N(Cc2ccccc2)C(=O)Cc2c[nH]c3ccccc23)o1 (stereo unspecified) | 0 | -6 | -2 | -82* | 2
O=C1c2ccccc2-c2onc3c(Br)cc(NC4CCCCC4)c1c23 | 6 | -3 | 0 | -2 | 39*
Cc1c2cc(O)c(=O)cc-2oc2cc(O)c(O)cc12 | 3 | -3 | 6 | -4 | 34*!
COc1ccc(C(=O)Nc2ccccc2)cc1S(=O)(=O)NCc1ccco1 | 0 | 1 | 1 | -12 | 2
CC(C)(C)OC(=O)NCC12C=CC(O1)C1C(=O)N(Cc3ccccc3)C(=O)C12 (stereo unspecified) | 0 | 4 | 1 | -33* | 18
O=C1/C(=C/c2cccc(F)c2)Oc2cc(O)ccc21 | 21 | -5 | 0 | -36* | 34*
COC(=O)c1ccc(C(=O)OC)c(NC(=O)COC(=O)c2ccc(OC)c(OC)c2OC)c1 | 0 | -5 | -5 | -86* | 0
CCOc1ccc(NS(=O)(=O)c2ccc3[nH]c4c(c3c2)CCCC4)cc1 | 0 | 1 | 6 | -52* | 0
Cc1cc(C)cc(OCC(=O)NNC(=O)c2ccccn2)c1 | 0 | -1 | 1 | -38* | 2
CCOc1ccc(NC(=O)C(C)Oc2ccc(C#N)cc2)cc1S(=O)(=O)N1CCCC1 (stereo unspecified) | 5 | -4 | -1 | 0 | 38*
